Records with an inconclusive call do not appear. Entries that show only a call come without a potency. Calls of active or inactive are those of the source. Calls follow the shape of the dose curve; as a rule, active = well fitted activation curve with a large enough effect; inconclusive = small, poorly fitted or top-dose-only effect; inactive = flat fitted curve, though single readings scatter.

The assay can be described thus: qHTS for Inhibitors of Cell Surface uPA Generation: Confirmatory Assay for Cherry-picked Compounds. The conditions noted are these: cell surface uPA activity generation, qHTS confirmation; series mostly up to 115 µM. The method in brief:
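RAW 264.7 cells at 4000/well, incubated overnight, then treated with compounds. After 24 h at 37 C, viability was read by ATPlite luminescence. An increase in signal indicates blocked uPA-dependent LF entry.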
On the technique in general: Quantitative high-throughput screening tests each substance at several concentrations.
As to `NS(=O)(=O)c1ccc(CCNC(=O)c2ccc(Cl)s2)cc1`, the Potency result was “inactive”.
For `Oc1ccc(/C=N/Nc2cccc(Cl)n2)c(O)c1`, the Potency result is “inactive”.
Turning to `CSc1nc(-c2ccccc2)nc(C(Cl)Cl)n1`, the Potency entry was “inactive”.
The result for `COc1ccc(C(C)=O)cc1CSC(=N)N` reads “inactive”; that for `CCOc1cc(N2CCOCC2)c(OCC)cc1NC(=O)c1[nH]c(C)c(C(C)=O)c1C`, “inactive”.
With `CCOC(=O)C1=C(CN2CCN(C(=O)c3ccco3)CC2)NC(=O)NC1c1ccccc1` (configuration not stated) the entry was “inactive”.
With `N#C/C(N=Nc1ccccc1O)=N\Nc1ccccc1O` the entry was “inactive”; with `O=C(c1cccc(F)c1)N1CCN(Cc2cccc(Br)c2)CC1`, “inactive”; with `COc1ccc(-n2ncc3c(=O)n(CC(=O)NC(C)C)cnc32)cc1`, “inactive”.
`Cc1nc(C(=O)N2CCC(n3nccc3NC(=O)Nc3ccccc3Cl)CC2)cs1`: the Potency result was “inactive”.
On to `Cc1ccc(C(=O)NNC(=O)CNc2cccc(Cl)c2)cc1`, for which the Potency result is “inactive”.
Take `COc1ccc(C2=NOC(CNC(N)=S)C2)cc1` (configuration not stated): the Potency entry is “inactive”.
With `Cc1cc(C)c(S(=O)(=O)N2CCCOC2CNC(=O)C(=O)NCc2cccs2)c(C)c1` (configuration not stated), the Potency result is “inactive”.
`CCOC(=O)Oc1c(OC)cc(C(=O)O[C@@H]2C[C@@H]3CN4CCc5c([nH]c6cc(OC)ccc56)[C@H]4C[C@@H]3[C@H](C(=O)OC)[C@H]2OC)cc1OC`: the Potency entry is “inactive”.
Turning to `Cc1c(NC(=O)C(C)OC(=O)CCC2CCCC2)c(=O)n(-c2ccccc2)n1C` (configuration not stated), the Potency entry is “inactive”.
Consider `O=C(Cn1cnc2c(OCc3ccccc3)ncnc21)NCCCN1CCCC1=O`, for which the Potency entry was “inactive”.
On to `CC(C)(C)n1ncc2c(=O)n(Cc3ccc(Cl)cc3)cnc21`, for which the Potency result is “inactive”.

The values above are taken from PubChem BioAssay AID720519 (National Center for Advancing Translational Sciences (NCATS), 2013).
